Assay results taken from PubChem BioAssay AID1851 (National Center for Advancing Translational Sciences (NCATS), 2009).
Where “and” joins values, the source holds several entries; their conditions need not be identical. Equal entries are not always repeated. The campaign covered roughly 16,000 compounds. About 5,100 (32%) were called active. Another 25% or so got no clear call; they are omitted. The list shows a part of the results. Unmarked numbers belong to inactive results. Calls come from the whole dose curve; as a rule, active = well fitted curve in the direction sought with a large enough effect; inconclusive = small, poorly fitted or top-dose-only effect, or effect the other way; inactive = no such curve, though single readings can be large or run the other way.

The compounds below were run against Cytochrome P450 3A4 (Homo sapiens) (UniProt P08684) (assay: Cytochrome panel assay with activity outcomes). Conditions: recombinant CYP, pro-luciferin dealkylation, luminescence, p450-cyp3a4; series mostly up to 57.1 µM.
% is set by controls: 0 for no effect and ±100 for the full control effect.

Cytochrome P450 3A4 (Homo sapiens), sequence (P08684 whole entry, looked up): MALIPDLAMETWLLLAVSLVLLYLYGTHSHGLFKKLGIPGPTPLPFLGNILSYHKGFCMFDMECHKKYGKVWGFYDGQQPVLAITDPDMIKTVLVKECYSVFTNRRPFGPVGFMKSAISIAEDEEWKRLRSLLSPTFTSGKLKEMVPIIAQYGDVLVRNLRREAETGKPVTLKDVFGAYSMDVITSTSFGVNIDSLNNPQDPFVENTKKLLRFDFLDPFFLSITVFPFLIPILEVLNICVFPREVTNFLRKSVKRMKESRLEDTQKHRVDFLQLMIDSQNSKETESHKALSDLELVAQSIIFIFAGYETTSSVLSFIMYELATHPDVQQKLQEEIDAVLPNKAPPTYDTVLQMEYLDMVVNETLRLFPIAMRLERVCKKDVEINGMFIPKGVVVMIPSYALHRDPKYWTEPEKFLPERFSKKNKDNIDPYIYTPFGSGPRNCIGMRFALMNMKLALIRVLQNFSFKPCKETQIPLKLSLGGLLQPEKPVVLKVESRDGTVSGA

| SMILES | AC50 | activity, negative = inhibition |
| --- | --- | --- |
| Clc1ccccc1OCCCCN1CCCC1 | inactive | – |
| CCCCOC(=O)Nc1nc2ccccc2s1 | – | 0.331% [at 11.4 µM] |
| CN(C/C=C\c1ccccc1)Cc1cccc2ccccc12 | inactive | – |
| COc1ccc(C(=O)Nc2ccc(C(=O)OCC(=O)c3ccccc3)cc2)cc1 | inactive | – |
| O=C(CN(c1ccccc1)S(=O)(=O)c1ccccc1[N+](=O)[O-])NN=C1CCCCCCC1 | inactive | – |
| Cc1noc(C)c1C(=O)N1CCC[C@@]2(CCN(c3ccccc3)C2)C1 | 5.01 µM (active) | – |
| CCN1CCCCC(=N/O)/C(=N/O)CCCC1 | – | -9.74% [at 11.4 µM] |
| CCN1C(=O)C=CC1=O | inactive | – |
| C=C(CC1([C@@H](NP(=O)(c2ccccc2)c2ccccc2)[C@H]2C[C@@H]2CCCC)CC1)c1ccccc1 | 1.58 µM (active) | – |
| CN(C)S(=O)(=O)c1ccc2c(c1)/C(=C/c1cc3c([nH]1)CCCC3)C(=O)N2 | 5.01 µM (active) | – |
| O=C(COC(=O)c1cccnc1Nc1cccc(C(F)(F)F)c1)NCc1ccc2c(c1)OCO2 | 0.501 µM (active) | – |
| Cc1ccc(-n2[nH]c(C)c(C=Nc3ccc4[nH]c(=O)[nH]c4c3)c2=O)cc1C | 14.1 µM (active) | – |
| O=C(COC(=O)c1cccc(S(=O)(=O)N2CCN(c3ccccc3)CC2)c1)NCc1ccco1 | 12.6 µM (active) | – |
| NC(=O)CSc1nc2sc(-c3ccccc3)cc2c(=O)n1N | – | -22% [at 2.29 µM] |
| COc1ccccc1-c1cncnc1N1CCN(C)CC1 | 2.51 µM (active) | – |
| O=C(O)[C@H]1CN(CCCP(=O)(O)O)CCN1 | inactive | – |
| COc1ccc(C(=O)N2CCC3(CCN(C(=O)Nc4cccc(F)c4)CC3)CC2)cc1 | inactive | – |
| O=S(=O)(c1ccccc1)N1CCC[C@@]2(CCN(c3ccncc3)C2)C1 | 3.98 µM (active) | – |
| C/C(=C\c1ccc(Cl)cc1)C(C)(C)C(=O)O | – | -11.2% [at 11.4 µM] |
| CC(Sc1ccc2c(c1)OCCO2)C(=O)Nc1ncc(Cl)cc1Cl (stereo unspecified) | 14.1 µM (active) | – |
| CCCC[C@@H]1C[C@H]1C(NC(=O)c1ccco1)c1ccc(-c2ccccc2)cc1 (stereo partly specified) | 15.8 µM (active) | – |
| N#Cc1cccc(-c2nc(NCc3cccnc3)c3ccccc3n2)c1 | 5.01 µM (active) | – |
| CN1CCN(CC(=O)N2c3ccccc3C(=O)Nc3cccnc32)CC1 | inactive | – |
| Cc1cnc(CNc2ncnc3ccc(-c4cccc(C#N)c4)cc23)cn1 | 3.16 µM (active) | – |

| SMILES | AC50 | activity, negative = inhibition |
| --- | --- | --- |
| Cc1ccc(CNC(=O)C2CC(c3ccccc3[N+](=O)[O-])=NO2)cc1 (stereo unspecified) | – | -29.5% [at 2.29 µM] |
| Cc1ccc(C(=O)N(CN2CCCC2=O)c2ccccc2)cc1C | 12.6 µM (active) | – |
| COC(=O)c1sccc1NC(=O)CSc1ccc(Cl)cc1 | – | -2.63% [at 2.29 µM] |
| Cc1cc(NC(=O)c2ccccc2Cl)no1 | inactive | – |
| c1cncc(-c2nc(NCCN3CCOCC3)c3ccccc3n2)c1 | 7.94 µM (active) | – |
| CC(C)(C)NC[C@H](O)COc1cccc2c1CCCC2=O | inactive | – |
| Cc1nc(-c2cccnc2)sc1C(=O)Nc1ccc(Cl)cc1 | 14.1 µM (active) | – |
| CN1C(C(=O)Nc2ccccn2)=C(O)c2sccc2S1(=O)=O | inactive | – |
| COc1cc2ccc(=O)oc2cc1O | – | -6.97% [at 25.6 µM] |
| CCC/C=C(\CCC)C(NS(=O)(=O)c1ccc(Cl)cc1)c1ccc(C(=O)OC)cc1 (stereo unspecified) | 3.98 µM (active) | – |
| CCCCCCCCN1C(=O)N(C)C(N(O)C(=O)NC)C1(C)C (stereo unspecified) | 6.31 µM (active) | – |
| OC1CC2CC[C@H](C1)N2CCCN1c2ccccc2Sc2ccc(Cl)cc21 (stereo partly specified) | – | -4.29% [at 11.4 µM] |
| Cn1c(C(=O)N2COCC2(C)C)cc2c(=O)n3ccccc3nc21 | inactive | – |
| CC(C)(C)COS(=O)OCC(C)(C)C | – | -4.89% [at 11.4 µM] |
| CCNc1ncc2nc(CCc3ccccc3)c(=O)n(Cc3ccc(F)cc3)c2n1 | 2.51 µM (active) | – |
| c1ccc2[nH]c(NC3=NCCC3)nc2c1 | inactive | – |
| CCC(=O)Nc1ccccc1C(=O)OCC(=O)c1cccc2ccccc12 | 11.2 µM (active) | – |
| O=C(O)C1=C/C(=C(/c2ccccc2)c2cc(C(=O)O)c(O)c3ccccc23)c2ccccc2C1=O | – | 6.76% [at 11.4 µM] and -24.1% [at 11.4 µM] |
| O=C(CCCn1cnc([N+](=O)[O-])n1)Nc1ccc(Cl)c(Cl)c1 | 14.1 µM (active) | – |
| Cc1cc2nc(SCCOC(=O)Nc3ccc(Cl)cc3)nc(C)c2cc1C | inactive | – |
| COc1ccc(NC(=O)c2ccc(C(=O)c3cc(OC)ccc3OC)cc2)cc1 | inactive | – |
| COc1cccc(C2=NOC(C(=O)NCCN3CCOCC3)C2)c1 (stereo unspecified) | inactive | – |
| Clc1ccccc1C(Nc1ncccn1)Nc1ncccn1 | – | 4.33% [at 11.4 µM] |
| COc1ccc(CNc2ccnc(-c3ccccc3Cl)n2)c(OC)c1 | 3.16 µM (active) | – |

| SMILES | AC50 | activity, negative = inhibition |
| --- | --- | --- |
| C=CCSc1ccsc1C(=O)O | inactive | – |
| O=C1[C@H]2[C@H]3[C@H](O)[C@H](O)C/C(=N/OC[C@@H](O)COCc4ccco4)[C@@H]3CC[C@@H]2C(=O)N1C[C@@H]1CCCO1 | – | -23.9% [at 11.4 µM] |
| NC(N)=NC(=O)c1nc(Cl)c(N)nc1N | inactive | – |
| Cc1ccc(N=C/C(C(=O)C(F)(F)F)=C(\O)c2cccs2)cc1 | 12.6 µM (active) | – |
| CNC(=O)Oc1ccc2c(c1)[C@@]1(C)CCN(C)[C@@H]1N2C | inactive | – |
| O=C(NNC(=S)Nc1ccccc1)c1ccco1 | inactive | – |
| FC(F)(F)c1ccccc1-c1cncnc1NCc1cccnc1 | 0.631 µM (active) | – |
| CCN(Cc1ccccc1)Cc1cccc([N+](=O)[O-])c1 | inactive | – |
| O=[N+]([O-])c1c(NCCO)cc(Sc2nc3ccccc3s2)c2nonc12 | 25.1 µM (active) | – |
| COc1cc(CC(=O)O)ccc1O | inactive | – |
| Cc1ccc(NC(=O)Nc2ncccc2C)cc1 | – | -13.7% [at 2.29 µM] |
| C/C(CC(=O)NCc1ccco1)=N\NC(=O)Cc1cccc2ccccc12 | – | -8.55% [at 2.29 µM] |
| Cc1nn(Cc2c(F)c(F)c(F)c(F)c2F)c(C)c1NC(=O)c1cccc(COc2ccccc2Cl)c1 | 3.98 µM (active) | – |
| c1cc(-c2sc(-c3ccncc3)c(-c3ccncc3)c2-c2ccncc2)ccn1 | 0.316 µM (active) | – |
| Cc1ccc(NC(=O)/C(=C\c2ccc3c(c2)OCO3)NC(=O)c2ccco2)cc1 | 2.51 µM (active) | – |
| COc1ccc(Oc2ncc3nc(CCc4ccccc4)c(=O)n(CCC#N)c3n2)cc1 | 1.58 µM (active) | – |
| Cn1cccc1C(=O)N1CCC2(CCCN(c3cccc(-c4ccccc4)c3)C2)CC1 | 10 µM (active) | – |
| COc1ccc(/C(C#N)=C/c2c(-c3ccc(Cl)cc3)nc3c(C)cccn23)cc1 | 2.82 µM (active) | – |
| C=C[C@H](N)CCC(=O)O | inactive | – |
| COc1c(/C=N/Nc2nc(N3CCCCC3)nc(N3CCCCC3)n2)cccc1[N+](=O)[O-] | 3.98 µM (active) | – |
| CCC(C)NC(=O)c1c(C)cc(=O)oc1C (stereo unspecified) | inactive | – |
| Cc1ccc(S(=O)(=O)CCCS(=O)(=O)c2ccc(C)cc2)cc1 | 12.6 µM (active) | – |
| C[C@H](NCCc1ccc(O)cc1)[C@@H](O)c1ccc(O)cc1 | inactive | – |
| COc1ccccc1C(c1nnnn1C(C)(C)C)N1CCN(Cc2ccncc2)CC1 (stereo unspecified) | 3.16 µM (active) | – |

| SMILES | AC50 | activity, negative = inhibition |
| --- | --- | --- |
| CN1CCc2cc3c(cc2[C@@H]1[C@@H]1C(=O)Oc2c1ccc1c2OCO1)OCO3 | 1.26 µM (active) | – |
| O=C(O)c1c[nH]c2c(ccc3[nH]cc(C(=O)O)c(=O)c32)c1=O | – | -16.3% [at 11.4 µM] |
| Cc1ccc(Sc2nc(-c3ccccc3)ccc2C#N)cc1 | 20 µM (active) | – |
| CC1CCN(CC[S-])CC1.O.O.[Cl][Pt] | – | -1.49% [at 11.4 µM] |
| COC(=O)C/C=C\[C@@H](C)[C@@H](/C=N\OC[C@@H]1O[C@H](c2ccccc2)C=C[C@@H]1Oc1ccc(OC)cc1)OC | 3.16 µM (active) | – |
| CN1CCC[C@@H](CC2c3ccccc3Sc3ccccc32)C1 | – | -7.59% [at 25.6 µM] |
| CC(C)CN(CC(C)C)S(=O)(=O)N1CCC(C(=O)NCc2ccc(F)cc2)CC1 | 15.8 µM (active) | – |
| CSc1nsc(SC)c1NC(=O)OCc1ccccc1 | 22.4 µM (active) | – |
| Cc1cc(Br)cc(C)c1OCCCCN(C)C | inactive | – |
| CSc1nc(O)c(Cc2ccccc2)c(=O)[nH]1 | inactive | – |
| COC(=O)C(NC(=O)c1ccc(Cl)cc1)(Nc1nc(C)cs1)C(F)(F)F (stereo unspecified) | 14.1 µM (active) | – |
| O=S(=O)(c1ccccc1)N1CCC2(CCCN(Cc3nccs3)C2)CC1 | 3.16 µM (active) | – |
| CN(C)C(=O)c1ccc(-c2cc(Nc3ccccc3)ncn2)cc1 | inactive | – |
| CSc1ccc(CNc2ccc(C)c(C)c2)cc1 | 12.6 µM (active) | – |
| O=C(CC(=O)c1ccncc1)c1ccccc1 | 3.16 µM (active) | – |
| COC(=O)c1ccccc1NC(=O)C(CCS(C)(=O)=O)NC(C)=O (stereo unspecified) | inactive | – |
| C[C@H](NC(=O)c1ccc(Cl)c(Cl)c1)c1ccc(-c2ccccc2)cc1 | – | -6.52% [at 11.4 µM] |
| COc1cccc(Nc2ncc(C(=O)O)c3ccccc23)c1 | inactive | – |
| COC(=O)c1[nH]c2ccc(Br)cc2c1NC(=O)Oc1ccccc1 | – | 10.3% [at 2.29 µM] |
| Nc1ccc(S(=O)(=O)Nc2ccc(Cl)nn2)cc1 | – | -19.2% [at 25.6 µM] |
| O=C1CN2CCN(CC2)CC(=O)Nc2ccc(cc2)S(=O)(=O)c2ccc(cc2)NC(=O)CN2CCN(CC2)CC(=O)Nc2ccc(cc2)S(=O)(=O)c2ccc(cc2)N1 | – | -29.8% [at 11.4 µM] |
| CCOC(=O)Cc1cc(=O)n2[nH]c(C)c(C#N)c2n1 | inactive | – |
| CCn1c(SCc2nc3ccccc3[nH]2)nnc1-c1ccc(OC)cc1 | 3.16 µM (active) | – |
| COc1ccc(O[C@H]2C=C[C@@H](c3ccccc3)O[C@H]2COC(=O)CC/C(C)=N\OC[C@@H](O)[C@H]2O[C@H]3OC(C)(C)O[C@H]3[C@@H]2O)cc1 | 3.98 µM (active) | – |
